# Laboratory results reported in PubChem BioAssay (NCATS).
# Unmarked numbers belong to inactive results. Inconclusive results are not listed. Where a call stands in place of a potency, no number is given. Active and inactive are the calls of the source. Unless noted, calls come from the whole dose curve; as a rule, active = well fitted curve in the direction sought with a large enough effect; inconclusive = small, poorly fitted or top-dose-only effect, or another doubt; inactive = no such curve, though single readings can be large; an effect the other way counts as inactive or inconclusive. Where a SMILES comes first, the peptide text is derived from it.
# Assays:
# [1] = molecular target: Glutathione peroxidase 1 (Homo sapiens) (UniProt P07203); assay: Primary qHTS Assay for Inhibitors of Recombinant Selenoprotein Glutathione Peroxidase 1 (GPX1) (AID 1845191); note: nearly all actives have a fitted effect of over 65% in size
# Glutathione peroxidase 1 (Homo sapiens), sequence (P07203 whole entry, looked up): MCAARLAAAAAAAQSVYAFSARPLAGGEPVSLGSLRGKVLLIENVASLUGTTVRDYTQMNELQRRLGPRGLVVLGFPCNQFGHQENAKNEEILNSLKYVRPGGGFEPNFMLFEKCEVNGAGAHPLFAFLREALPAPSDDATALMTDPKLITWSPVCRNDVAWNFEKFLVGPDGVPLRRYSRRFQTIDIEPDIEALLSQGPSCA
# Procedure, shortened: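 Recombinant GPX1 (10 nM final) was preincubated with compound for 30 min at room temperature, then reacted with 1 mM GSH, 0.5 mM CHP, 0.5 mM NADPH and 100 nM glutathione reductase; NADPH fluorescence (340/450 nm) was read at 0 and 15 min.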
# [2] = molecular target: Phospholipid hydroperoxide glutathione peroxidase GPX4 (Homo sapiens) (UniProt P36969); assay: Primary qHTS Assay for Inhibitors of Recombinant Selenoprotein Glutathione Peroxidase 4 (GPX4) (AID 1845192); note: nearly all actives have a fitted effect of over 65% in size; for activity change, negative = inhibition: series mostly up to about 50 µM
# Phospholipid hydroperoxide glutathione peroxidase GPX4 (Homo sapiens), sequence (P36969 whole entry, looked up): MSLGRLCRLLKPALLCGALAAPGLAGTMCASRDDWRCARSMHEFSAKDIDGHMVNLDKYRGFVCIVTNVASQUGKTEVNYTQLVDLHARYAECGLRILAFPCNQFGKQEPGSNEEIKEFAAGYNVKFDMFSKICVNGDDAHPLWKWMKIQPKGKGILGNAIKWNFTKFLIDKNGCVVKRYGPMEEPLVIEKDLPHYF
# Procedure, shortened: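 GR-coupled readout: 100 nM GR, 1 mM GSH, 0.5 mM NADPH; NADPH fluorescence (ex 340/em 450 nm) read at t=0 and after 15 min RT. GPX4 200 nM, preincubated 30 min with compound; substrate 0.5 mM CHP.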
# [3] = molecular target: Luciferin 4-monooxygenase (Photinus pyralis) (UniProt P08659); assay: Primary firefly luciferase (FLuc) qHTS assay for identification of artifact compounds. (AID 1845220); note: nearly all actives have a fitted effect of over 60% in size; for activity change, negative = inhibition: series mostly up to about 54 µM
# Procedure, shortened: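 In this counter-screen for luciferase artifacts, test compounds met substrate (10 uM each luciferin and ATP) before 10 nM enzyme started the reaction. Light output was measured 5 min later.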
# [4] = Primary fluorescence-based thiol-reactive (MSTI) qHTS assay for identification of artifact compounds. (AID 1845221); note: nearly all actives have a fitted effect of over 65% in size; note: potency is the fitted concentration of half-maximal effect;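 for activity change, negative = thiol reactive: series mostly up to about 54 µM; thiol-reactive compounds lower the probe fluorescence signal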
# Procedure, shortened: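 A multi-concentration qHTS design tested compounds against 4 uM MSTI, pH 7.4 phosphate-buffered saline. Plates were protected from light for 1 h at room temperature before imaging fluorescence.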
# [5] = NCATS anti-infectives library activity on HEK293 viability as a counter-qHTS vs the C. elegans viability qHTS (AID 1745854)
# Procedure, shortened: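 HEK293 cells, 1500 per well, exposed 24 hr at 37C in 5% CO2 to compounds in a 1:5 titration, up to 41.7 uM final. Viability read as CellTiter-Glo luminescence after 10 min at room temperature.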
# [6] = NCATS anti-infectives library activity on the primary C. elegans qHTS viability assay (AID 1745855; calls by dose curve; note: potency is the fitted concentration of half-maximal effect); details: C. elegans worm area imaging, day 7
# Procedure, shortened: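 Viability is taken from GFP fluorescence of PE254-GFP-FLuc C. elegans imaged by laser cytometry over 7 days. Ten L1 worms per well grow at 21 °C on TOP10 E. coli capsules with titrated compound; levamisole marks toxicity.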
# [7] = system: Nanoluciferase (engineered Oplophorus gracilirostris luciferase); assay: Primary Nanoluciferase (NLuc) qHTS assay for identification of artifact compounds. (AID 1845222);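 note: NLuc secreted into diluted conditioned medium of S16 cells; series mostly up to about 54 µM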
# Procedure, shortened: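 Using secreted nanoluciferase in S16 culture medium (0.22 um filtered, 1:55 dilution), compounds were preincubated 15 min at RT. Signal was generated with Nano-Glo reagent (1:100) over 5 min.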
# [8] = Primary redox qHTS assay for identification of artifact compounds. (AID 1845223)
# Procedure, shortened: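 Amplex Red (25 uM) and HRP (250 mU/mL) in HBSS, with compounds for 15 min, then 250 uM DTT for 30 min, room temperature, dark. Fluorescence 525/598 nm read; normalized to DMSO and 10 uM DA3003; Hill fit.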
smiles,measurement,setting,value
CC(=O)O[C@H]1[C@H](O[C@H]2CC[C@]34C[C@]35CC[C@]3(C)[C@@H]([C@@]6(C)CC[C@@H](C(C)(C)O)O6)[C@@H](O)C[C@@]3(C)[C@@H]5C[C@H](O[C@@H]3O[C@H](CO)[C@@H](O)[C@H](O)[C@H]3O)[C@H]4C2(C)C)OC[C@@H](OC(C)=O)[C@@H]1O,Potency,[1],inactive
same,Potency,[2],inactive
same,Potency,[3],inactive
same,Potency,[4],inactive
Cc1noc2c1-c1ccccc1C(c1ccc(Cl)cc1)=N[C@H]2CC(N)=O,outcome,[5],inactive
same,Potency,[6],5.15 µM (active)
same,Potency,[1],inactive
same,Potency,[2],inactive
same,Potency,[3],inactive
same,Potency,[4],inactive
same,Potency,[7],inactive
same,Potency,[8],inactive
C=C(C)C1Cc2c(ccc3c2OCC(c2ccc(O)cc2O)C3)O1 (configuration not stated),Potency,[1],inactive
same,Potency,[2],inactive
same,Potency,[3],inactive
same,Potency,[4],inactive
same,Potency,[7],inactive
CC(=O)OC1CC(C(C)(C)O)OC2CCC3(C)OC4=C(C(=O)C=C5C(C)C(OC(C)=O)C6(C)C(C)OC546)C(O)C3C12C (configuration not stated),Potency,[1],inactive
same,Potency,[2],inactive
same,Potency,[3],inactive
same,Potency,[4],inactive
same,Potency,[7],inactive
Cc1ccccc1NC(=O)Nc1ccc(CN2C(=O)N([C@@H](CC(C)C)C(=O)N[C@@H](CC(=O)O)c3ccccc3)C(=O)C2(C)C)cc1,Potency,[1],inactive
same,Potency,[2],inactive
same,Potency,[3],inactive
same,Potency,[4],inactive
same,Potency,[7],inactive
C[C@@H]1O[C@@H](O[C@H]2[C@@H]3C=CO[C@@H](O[C@@H]4O[C@H](CO)[C@@H](O)[C@H](O)[C@H]4O)[C@@H]3[C@@]3(CO)O[C@@H]23)[C@H](O)[C@H](OC(=O)/C=C/c2ccc(O)c(O)c2)[C@H]1O,Potency,[1],inactive
same,Potency,[2],inactive
same,Potency,[3],inactive
same,Potency,[4],0.562 µM (active)
same,Potency,[7],inactive
CC(C)C1CCC(CO)=CC1/C=C(\CO)C(=O)OCC1(O)CCC(C(C)C)C2C=C(C(=O)O)COC(=O)C21 (configuration not stated),Potency,[1],inactive
same,Potency,[2],inactive
same,Potency,[3],inactive
same,Potency,[4],inactive
same,Potency,[7],inactive
Cc1ccc(-c2c(-c3nn(C)c4ncnc(N5CC[C@H](N6CCCCC6)C5)c34)cnn2C)cc1,Potency,[1],inactive
same,Potency,[2],inactive
same,Potency,[3],inactive
same,Potency,[4],inactive
same,Potency,[7],inactive
C/C(=C\CCC(C)CCO)C(=O)OC[C@H]1O[C@@H](O[C@@H]2OC=C(C(=O)O)[C@H]3CC[C@](C)(O)[C@@H]23)C(O)[C@@H](O)C1O (some centres not stated),Potency,[1],inactive
same,Potency,[2],inactive
same,Potency,[3],inactive
same,Potency,[4],2.32 µM (active)
same,Potency,[7],inactive
CC1CC2(O)OC(=O)C3=C2C(CCC3)[C@@]12C[C@@H](c1ccoc1)OC2=O (some centres not stated),Potency,[1],inactive
same,Potency,[2],inactive
same,Potency,[3],inactive
same,Potency,[4],4.65 µM (active)
same,Potency,[7],inactive
CC(C)CC(c1c(O)c(C=O)c(O)c(C=O)c1O)C1CCC(C)(O)C2CC(C(C)(C)O)CCC12C (configuration not stated),Potency,[1],inactive
same,Potency,[2],inactive
same,Potency,[3],inactive
same,Potency,[4],4.12 µM (active)
same,Potency,[7],inactive
CC(=O)OCC1OC(O[C@H]2CC[C@@]3(C)C(CC[C@]4(C)C3CC=C3[C@@H]5CC(C)(C)CC[C@]5(C(=O)O)CC[C@]34C)[C@]2(C)CO)C(O)C(O)C1OC1OC(C)C(O)C(OC2OCC(O)C(O)C2O)C1O (some centres not stated),Potency,[1],inactive
same,Potency,[2],inactive
same,outcome,[3],inactive [at 11.6 µM]
same,"activity change, negative = thiol reactive",[4],307% [at 11.5 µM]
same,"activity, negative = inhibition",[7],3.41% [at 11.6 µM]
C=CC(C)(CCC=C(C)C)O[C@@H]1O[C@H](CO)[C@@H](O)[C@H](O)[C@H]1O (some centres not stated),Potency,[1],inactive
same,Potency,[2],inactive
same,Potency,[3],inactive
same,Potency,[4],inactive
same,Potency,[7],inactive
CC(=O)NC(Cc1ccccc1)C(=O)NC(C(=O)O)C(C)C (stereo not drawn) (Ac-Phe-Val-OH; configuration not given here),Potency,[1],inactive
same,Potency,[2],inactive
same,Potency,[3],inactive
same,Potency,[4],inactive
same,Potency,[7],inactive
C[C@@]1(O)[C@H](O)[C@@H](CO)O[C@H]1n1cnc2c(=O)[nH]c(N)nc21,Potency,[1],inactive
same,Potency,[2],inactive
same,Potency,[3],inactive
same,Potency,[4],inactive
same,Potency,[7],inactive
C/C=C1/CC2C(=O)Nc3cc(O)c(OC)cc3C(=O)N2C1 (configuration not stated),Potency,[1],inactive
same,Potency,[2],inactive
same,Potency,[3],inactive
same,Potency,[4],13.1 µM (active)
same,Potency,[7],inactive
CC1(C)OC(=O)CC(O)C2(C)C1CC(=O)C1(C)C2C(O)CC2(C)C(c3ccoc3)OC(=O)C3OC321 (configuration not stated),Potency,[1],inactive
same,Potency,[2],inactive
same,Potency,[3],inactive
same,Potency,[4],inactive
same,Potency,[7],inactive
CC1CCC2C(C)(C)[C@H](O)CC[C@]2(C)C12Cc1c(O)cc3c(c1O2)CN(C(CCC(=O)O)C(=O)O)C3=O (some centres not stated),Potency,[1],inactive
same,Potency,[2],inactive
same,Potency,[3],inactive
same,Potency,[4],inactive
same,Potency,[7],inactive
CC(C)=CCC(O)[C@](C)(O)C1[C@H](O)C[C@@]2(C)C3CC=C4C(C[C@H](O)[C@@H](O[C@@H]5O[C@H](CO)[C@@H](O)[C@H](O)[C@H]5O)C4(C)C)[C@]3(C)C(=O)C[C@]12C (some centres not stated),Potency,[1],inactive
same,Potency,[2],inactive
same,Potency,[3],inactive
same,Potency,[4],inactive
same,Potency,[7],inactive
C/C(=C/CO)CC[C@H]1[C@]2(C)C[C@H](O)CC(C)(C)[C@H]2CC[C@]1(C)O,Potency,[1],inactive
same,Potency,[2],inactive
same,Potency,[3],inactive
same,Potency,[4],inactive
same,Potency,[7],inactive
C=CC(C)(O)CC/C=C(\C)C(=O)O[C@@H]1[C@@H](O)[C@H](OC(C)(C=C)CC/C=C(\C)C(=O)O[C@@H]2O[C@H](CO)[C@@H](O)[C@H](O)[C@H]2O)O[C@H](CO)[C@H]1OC(=O)/C(C)=C/CCC(C)(O)C=C (some centres not stated),Potency,[1],inactive
same,Potency,[2],inactive
same,"activity change, negative = inhibition",[3],0.429% [at 11.6 µM]
same,"activity change, negative = thiol reactive",[4],71.6% [at 11.5 µM]
same,"activity, negative = inhibition",[7],0.542% [at 11.6 µM]
